Screen size: about 340,000 compounds; about 2,100 (0.62%) were called active.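 The calls were made as follows: active = first-screen hits whose inhibition reached a set limit at any dose in the follow-up dose series; inconclusive = inhibition above the set first-screen limit but never retested; inactive = the rest.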 These entries were drawn from the full list. Potency and affinity values are given separately.
Each molecule was assayed against Rac GTPase-activating protein 1 (Homo sapiens) (UniProt Q9H0H5) (assay: blockers of MgcRacGAP-driven Rac1 GTP hydrolysis – biochemical, ADP Hunter fluorescence, primary and confirmatory, confirmation (AID 624330;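 also: fluorescence reports GDP produced by GAP-driven GTP hydrolysis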)). Conditions: MgcRacGAP-stimulated Rac1 GTP hydrolysis, at 30 µM, active compounds read high, GST-tagged Rac1 F28L mutant substrate.
Rac GTPase-activating protein 1 (Homo sapiens), sequence (Q9H0H5 whole entry, looked up): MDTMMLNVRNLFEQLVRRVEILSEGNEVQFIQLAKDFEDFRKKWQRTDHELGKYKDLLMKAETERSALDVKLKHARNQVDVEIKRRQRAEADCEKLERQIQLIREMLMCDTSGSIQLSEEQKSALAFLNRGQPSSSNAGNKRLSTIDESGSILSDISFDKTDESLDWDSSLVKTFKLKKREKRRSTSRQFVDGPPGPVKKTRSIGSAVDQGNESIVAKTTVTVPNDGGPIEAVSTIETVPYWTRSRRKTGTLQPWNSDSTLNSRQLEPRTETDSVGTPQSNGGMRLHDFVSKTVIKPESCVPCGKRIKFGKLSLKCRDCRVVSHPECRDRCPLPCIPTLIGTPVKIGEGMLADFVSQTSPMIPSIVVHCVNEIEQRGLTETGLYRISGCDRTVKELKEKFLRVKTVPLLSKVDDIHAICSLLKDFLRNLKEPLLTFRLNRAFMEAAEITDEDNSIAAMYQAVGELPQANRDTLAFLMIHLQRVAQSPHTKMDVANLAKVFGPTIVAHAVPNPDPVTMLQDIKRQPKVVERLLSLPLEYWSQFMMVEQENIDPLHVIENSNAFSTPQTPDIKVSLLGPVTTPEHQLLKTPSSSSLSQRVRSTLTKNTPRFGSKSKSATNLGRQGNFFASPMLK

inhibition, inactive:
Cc1noc(C)c1S(=O)(=O)Nc1ccc2c(c1)C(=O)N([C@H](C)CO)C[C@@H](C)[C@@H](CN(C)Cc1ccc3c(c1)OCO3)O2 1.37%
CC(=O)Nc1ccc(S(=O)(=O)N2CCC(N3CCCC3)CC2)cc1 18.2%
Cc1ncc([N+](=O)[O-])n1Cc1cccc2ccccc12 5.41%
CCCNC(=O)NC(=O)COC(=O)CNS(=O)(=O)/C=C/c1ccccc1 6.44%
O=c1sc2ccccc2c(=O)n1Cc1ccccc1F 7.23%
Cc1ccc(Cn2c(=O)sc3ccccc3c2=O)cc1 5.22%
COc1ccc(Cn2c(=O)sc3ccccc3c2=O)cc1 3.77%
O=C(O)c1cn(-c2ccc(F)cc2)c(=O)c2ccccc12 8.79%
COc1ccc(-n2c(=O)c3ccccc3c3ccccc3c2=O)cc1 11.5%
O=C(c1sc2ccccc2c1Cl)N1CCN(c2ccc(F)cc2)CC1 3.37%
Cn1sc2ccccc2c1=O 18%
O=c1c2ccccc2sn1-c1ccc(S(=O)(=O)N2CCCC2)cc1 21.2%
COc1ccc(NC(=O)COC(C)=O)cc1Cl 3.23%
CCOc1ccc(S(=O)(=O)NCCC(=O)NCC(c2cccs2)N(C)C)cc1 (centres undefined) 8.66%
C#CCNc1cc(C)nc2ncnn12 1.75%
CC(C)CNC(=S)N(CCO)Cc1cc2cc3c(cc2[nH]c1=O)OCO3 14.8%
CC(=C1SC(=S)NC1=O)c1ccccc1 -4.42%
O=C(/C=N/NC(=O)c1ccc(Cl)cc1Cl)c1ccccc1 15%
COc1ccccc1-n1c(SCC(=O)NC2CCCCC2)nc2c(c1=O)SCC2 12.8%
COc1ccc(C(=O)Nc2ccccc2NC(=O)c2ccco2)cc1OC 11%
C/C(=C\C(=O)c1ccc(F)cc1)Nc1ccc(N2CCOCC2)cc1 15.3%
O=C(NCCNC(=O)Nc1ccc(Cl)cc1)Nc1ccc(Cl)cc1 0.54%
CCCCNC(=S)Nc1ccc(Cl)cc1 8.23%
CCOc1ccccc1CNC(=O)C1CCN(c2nn3c(=O)cc(C)nc3s2)CC1 10.9%
O=[N+]([O-])c1ccc(-n2nnnc2CN2CCOCC2)cc1 8.87%
COc1ccc2c(c1)c1ccccc1n2C -2.65%
C/C(=N\O)c1ccc2c3ccccc3n(C)c2c1 11%
Cc1cc(N2CCOCC2)nc(SCc2c(Cl)cccc2Cl)n1 8.06%
O=C(O)C1CCN(Cc2ccccn2)CC1 4.54%
Clc1ccc(CN2CCC(Cc3ccccc3)CC2)cc1 14.2%
O=c1ccn([C@H]2C[C@H](O)[C@@H](CO)O2)c(=O)[nH]1 1.01%
CN(CC(=O)NCC(=O)Nc1ccc(F)cc1)C1CCS(=O)(=O)C1 (centres undefined) 3.81%
COc1ccc2c(c1)C(c1ccccc1)=NNC(c1ccco1)=N2 2.48%
COc1ccc(N2C(S)=C(C#N)C(=O)NC2c2ccco2)cc1 (centres undefined) 38.5%
N#CC1=C(S)N(c2ccccc2)C(c2ccco2)NC1=O (centres undefined) 1.78%
COc1ccc(C2NC(=O)C(C#N)=C(S)N2c2ccccc2)cc1OC (centres undefined) 42.4%
N#CC1=C(S)N(c2ccccc2)C(c2ccc(-c3cc(Cl)ccc3Cl)o2)NC1=O (centres undefined) 19.7%
Cc1ccc(N2C(S)=C(C#N)C(=O)NC2c2ccco2)cc1 (centres undefined) 49.9%
N#CC1=C(S)N(c2ccccc2)C(c2ccc(-c3ccc(Cl)c(Cl)c3)o2)NC1=O (centres undefined) 24.7%
O=C(COC(=O)c1cc(F)c(F)cc1Cl)NC1CCCCCC1 -27.4%
CCN(CC)S(=O)(=O)c1ccc(N2CCN(c3ccccc3O)CC2)nc1 5.53%
Clc1ccc(NCc2nnc3n2CCCCC3)cc1 10.6%
CC(=O)N1CCOc2ccc(S(=O)(=O)Nc3ncccc3C)cc21 4.93%
Cc1ccc(NC(=O)Cc2nc(COC(=O)c3c(F)cccc3Cl)cs2)cc1 2.55%
O=C1c2ccccc2/C(=C\c2ccc(Br)s2)N1c1ccccc1 1.75%
COc1ccc(N2CCN(C(=O)c3cc(=O)[nH]c4ccccc34)CC2)cc1 18.3%
OC(COC(c1ccc(F)cc1)c1ccc(F)cc1)CN1CCc2ccccc2C1 (centres undefined) 20.1%
COc1ccc(C(OCC(O)CN2CCC(O)CC2)c2ccc(OC)cc2)cc1 (centres undefined) 6.25%
COc1ccc(N2CCN(CC(O)COC(c3ccccc3)c3ccccc3)CC2)cc1 (centres undefined) 8.7%
OC(COC(c1ccc(F)cc1)c1ccc(F)cc1)CN1CCCC1 (centres undefined) 31.4%
CCOC(=O)Cc1csc(NC(=O)c2ccc(C)o2)n1 3.9%
Cc1nc(SCc2ccc([N+](=O)[O-])cc2)nc2ccccc12 8.16%
O=C1CSC(=S)N1c1ccccc1 -7.87%
O=C(COc1ccccc1)NN1C(=O)CSC1=S 6.09%
O=C(Cn1cc([N+](=O)[O-])cn1)NCc1cc2ccccc2[nH]1 8.44%
CCOc1cc(N2CCOCC2)c(OCC)cc1NC(=O)c1ccc(C)cc1 19.8%
CCOc1cc(N2CCOCC2)c(OCC)cc1NC(=O)c1ccccc1 27.1%
CCOc1cc(N2CCOCC2)c(OCC)cc1NC(=O)c1cc(C)cc(C)c1 10.8%
CCOc1cc(N2CCOCC2)c(OCC)cc1NC(=O)Cc1ccccc1 10.9%
CC(C)CN1CC(Br)C(=O)NC1=O (centres undefined) 4.9%
COc1ccc(CCNC(=S)Nc2ccccc2)cc1 12.5%
COc1ccc(C)cc1NC(=O)C(=O)N/N=C(\C)CC(=O)Nc1cccnc1 -2.35%
N#CCC(=N)N1CCN(c2ccc(F)cc2)CC1 1.28%
CN(C(=O)OC(C)(C)C)[C@H](Cc1ccccc1)C(=O)N[C@H]1CCCCNC1=O 4.78%

— PubChem BioAssay AID624330 (Southern Research Specialized Biocontainment Screening …, 2012)
